For part of these data: Measured potencies and affinities stand elsewhere. Activity calls are given as the source filed them. Unless noted, cut-off not given; nearly all actives show IC50 up to about 0.98 µM.
test system: not listed separately; assay: inhibition of 3D7 malaria parasite growth – strain 3D7 (AID 2306; call rule not given here;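 further: 0% = DMSO wells and 100% = chloroquine plus artemisinin control wells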); details: P. falciparum 3D7 erythrocytic growth, LDH absorbance, 72 h; at 2 µM; active compounds read high

| SMILES | growth inhibition |
| --- | --- |
| COC(=O)c1cccc(OCCNC2CCN(C[C@H](O)c3ccnc4ccc(OC)cc34)CC2)c1 | 100% (active) |
| Cc1noc(C)c1-c1cccc(CNCc2ccc(-c3ccc(-c4nc5ccccc5[nH]4)s3)cc2)c1 | 103% (active) |
| N=C(N)CCN(Cc1ccc(Cl)cc1)c1ccc(Cl)cc1 | 96% (active) |
| COc1ccc2c(NN=Cc3ccccc3F)ccnc2c1 | 98% (active) |
| FC(F)(F)c1ccc2nc(-c3ccc(-c4cccc(CNCc5ccccc5)c4)s3)[nH]c2c1 | 102% (active) |
| O=[N+]([O-])c1cc(C(c2ccc(O)c([N+](=O)[O-])c2)C(Cl)(Cl)Cl)ccc1O | 93% (active) |
| N#Cc1ccc2c(c1)CCN(CCC1CCC(NC(=O)/C=C/c3cnc4ccccc4c3)CC1)CC2 (stereo not drawn) | 87% (active) |
| Cn1c(NC(=O)C2CCC(CNC(=O)c3ccc(O)c(-c4cccc([N+](=O)[O-])c4)c3)CC2)nc2ccccc21 (stereo not drawn) | 95% (active) |
| Fc1cccc(CNc2ncc(-c3ccsc3)c(-c3nccs3)n2)c1 | 91% (active) |
| Cc1cc(N[C@@H](CC(C)C)C(=O)NCc2cccc(F)c2)nc(Nc2ccccc2)n1 | 100% (active) |
| CCc1sc(N2CCN(C)CC2)nc1C(=O)NCCc1ccc(Cl)c(Cl)c1 | 92% (active) |
| COc1cc2nc(N3CCC(CCCC4CCNCC4)CC3)nc(NCc3ccccn3)c2cc1OC | 101% (active) |
| O=C(NC1CCN(Cc2ccccc2O)C1)c1ccc(Cl)c(Cl)c1 (stereo not drawn) | 92% (active) |
| CNC(=O)/C=C/c1cc(NC(=O)Nc2cc(C)nc3c(F)cccc23)ccc1OC | 98% (active) |
| CCc1ccc(NC(=O)c2ccc(CN3CCCN(Cc4cccc(O)c4)CC3)cc2)cc1 | 100% (active) |
| CC(C)c1sc(-c2ccc(C(C)(C)C)cc2)nc1C(=O)NCCCN1CCCC1=O | 96% (active) |
| NC(N)=Nc1nc(-c2cccc(NC(=O)Cc3ccccc3)c2)cs1 | 99% (active) |
| O=C(NCCc1ccccc1)N(Cc1ccccc1-c1cccc(CNCc2ccc3c(c2)OCO3)c1)C1CCN(Cc2ccccc2)CC1 | 93% (active) |
| CC(Oc1ccc(Cl)cc1)C(=O)N(C)C1CCN(CCCCCNC(=O)/C=C/c2ccc(Cl)c(Cl)c2)CC1 (stereo not drawn) | 85% (active) |
| CCOc1cc(C)ccc1C1CCN(CCCCNC(=O)c2cccc(-c3ccc(C(F)(F)F)cc3)c2)CC1 | 99% (active) |
| c1ccc(CNc2nc(NCCc3cnc[nH]3)nc(N3CCCC4CCCCC43)n2)cc1 (stereo not drawn) | 98% (active) |
| Cc1cc(NC(=O)c2ccsc2)ccc1OC1CCN(Cc2ccc(F)cc2)CC1 | 83% (active) |
| N=c1n(CCN2CCCCC2)c2ccccc2n1CC(O)c1cccc(Br)c1 (stereo not drawn) | 86% (active) |
| COc1cccc(C(=O)NCCOc2ccccc2)c1Oc1ccccc1 | 98% (active) |

target: Calcium-dependent protein kinase 1 (Plasmodium falciparum (isolate 3D7)) (UniProt P62344); assay: PfCDPK1 kinase inhibitors, biochemical, TCAMS library (AID 1159585); details: recombinant PfCDPK1, Kinase-Glo ATP depletion luminescence;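 further: inhibitors leave more ATP so luminescence rises with inhibition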
Sequence (P62344 whole entry, looked up): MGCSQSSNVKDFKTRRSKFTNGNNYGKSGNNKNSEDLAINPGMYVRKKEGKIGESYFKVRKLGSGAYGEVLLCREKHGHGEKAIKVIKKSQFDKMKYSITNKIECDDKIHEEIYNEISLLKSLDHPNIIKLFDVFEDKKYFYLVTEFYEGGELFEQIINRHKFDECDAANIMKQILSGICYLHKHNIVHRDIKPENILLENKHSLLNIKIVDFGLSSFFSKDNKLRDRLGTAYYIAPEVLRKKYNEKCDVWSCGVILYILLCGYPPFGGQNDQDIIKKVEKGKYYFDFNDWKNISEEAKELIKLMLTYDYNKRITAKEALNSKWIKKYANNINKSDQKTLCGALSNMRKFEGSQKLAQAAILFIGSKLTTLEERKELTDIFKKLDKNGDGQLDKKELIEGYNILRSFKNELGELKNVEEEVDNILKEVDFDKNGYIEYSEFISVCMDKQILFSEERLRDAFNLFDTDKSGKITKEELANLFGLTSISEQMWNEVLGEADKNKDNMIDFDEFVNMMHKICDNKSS

| SMILES | outcome |
| --- | --- |
| COc1ccc2nccc([C@@H](O)CN3CCC(NCc4cc5ccccc5o4)CC3)c2c1 | inactive |
| Oc1ccc(-c2cncc(NCc3ccc(F)c(F)c3)c2)cc1 | inactive |
| Cc1cc(C(=O)Nc2ccc3c(ccn3C3CCCN(Cc4ccc(C(F)(F)F)cc4F)CC3)c2)no1 (stereo not drawn) | inactive |
| O=C(Nc1nc(-c2ccccn2)cs1)c1ccc(S(=O)(=O)N2CCc3ccccc32)cc1 | inactive |
| Cc1cc(NC2CCCC2)nc(Nc2ccccc2F)n1 | inactive |
| COc1ccc2nccc([C@@H](O)CN3CCC(NCCOc4cc(F)cc(F)c4)CC3)c2c1 | inactive |
| CN1CCCN(Cc2cccc(-c3cccc(NS(=O)(=O)c4cccc5cccnc45)c3)c2)CC1 | inactive |
| Cc1nc(-c2cccc(Nc3nccc(NCC(O)c4ccccc4C)n3)c2)cs1 (stereo not drawn) | inactive |
| N#Cc1cccc(Nc2nccc(NCC(O)c3ccccc3C(F)(F)F)n2)c1 (stereo not drawn) | inactive |
| CCCCNCc1ccc(-c2nc(CN(Cc3ccc(Cl)c(Cl)c3)C(=O)CN(C)C)cs2)cc1 | inactive |
| COc1cc2nc(NCC3CCN(c4nc(N)c5cc(OC)c(OC)cc5n4)CC3)nc(N)c2cc1OC | inactive |
| CN1CCC(NCc2ccc(-c3ccc(S(=O)(=O)NCc4ccccc4)c(F)c3)cc2)CC1 | inactive |
| O=C(Nc1cccc(-c2csc(-c3ccccc3)n2)c1)c1cccs1 | inactive |
| CC(C)(C)Nc1cc(C2CC2)nc(-c2ccccn2)n1 | inactive |
| CCOc1ccc(C=CC(=O)Nc2ccc3nc(N4CCOCC4)cc(C)c3c2)cc1OC | inactive |
| COC(=O)c1cccc(OCCNC2CCN(C[C@H](O)c3ccnc4ccc(OC)cc34)CC2)c1 | inactive |
| Cc1noc(C)c1-c1cccc(CNCc2ccc(-c3ccc(-c4nc5ccccc5[nH]4)s3)cc2)c1 | inactive |
| N=C(N)CCN(Cc1ccc(Cl)cc1)c1ccc(Cl)cc1 | inactive |
| COc1ccc2c(NN=Cc3ccccc3F)ccnc2c1 | inactive |
| FC(F)(F)c1ccc2nc(-c3ccc(-c4cccc(CNCc5ccccc5)c4)s3)[nH]c2c1 | inactive |

| SMILES | outcome |
| --- | --- |
| O=[N+]([O-])c1cc(C(c2ccc(O)c([N+](=O)[O-])c2)C(Cl)(Cl)Cl)ccc1O | inactive |
| N#Cc1ccc2c(c1)CCN(CCC1CCC(NC(=O)/C=C/c3cnc4ccccc4c3)CC1)CC2 (stereo not drawn) | inactive |
| Cn1c(NC(=O)C2CCC(CNC(=O)c3ccc(O)c(-c4cccc([N+](=O)[O-])c4)c3)CC2)nc2ccccc21 (stereo not drawn) | inactive |
| Fc1cccc(CNc2ncc(-c3ccsc3)c(-c3nccs3)n2)c1 | inactive |
| Cc1cc(N[C@@H](CC(C)C)C(=O)NCc2cccc(F)c2)nc(Nc2ccccc2)n1 | inactive |
| CCc1sc(N2CCN(C)CC2)nc1C(=O)NCCc1ccc(Cl)c(Cl)c1 | inactive |
| COc1cc2nc(N3CCC(CCCC4CCNCC4)CC3)nc(NCc3ccccn3)c2cc1OC | inactive |
| O=C(NC1CCN(Cc2ccccc2O)C1)c1ccc(Cl)c(Cl)c1 (stereo not drawn) | inactive |
| CNC(=O)/C=C/c1cc(NC(=O)Nc2cc(C)nc3c(F)cccc23)ccc1OC | inactive |
| CCc1ccc(NC(=O)c2ccc(CN3CCCN(Cc4cccc(O)c4)CC3)cc2)cc1 | inactive |
| CC(C)c1sc(-c2ccc(C(C)(C)C)cc2)nc1C(=O)NCCCN1CCCC1=O | inactive |
| NC(N)=Nc1nc(-c2cccc(NC(=O)Cc3ccccc3)c2)cs1 | inactive |
| O=C(NCCc1ccccc1)N(Cc1ccccc1-c1cccc(CNCc2ccc3c(c2)OCO3)c1)C1CCN(Cc2ccccc2)CC1 | inactive |
| CC(Oc1ccc(Cl)cc1)C(=O)N(C)C1CCN(CCCCCNC(=O)/C=C/c2ccc(Cl)c(Cl)c2)CC1 (stereo not drawn) | inactive |
| CCOc1cc(C)ccc1C1CCN(CCCCNC(=O)c2cccc(-c3ccc(C(F)(F)F)cc3)c2)CC1 | inactive |
| c1ccc(CNc2nc(NCCc3cnc[nH]3)nc(N3CCCC4CCCCC43)n2)cc1 (stereo not drawn) | inactive |
| Cc1cc(NC(=O)c2ccsc2)ccc1OC1CCN(Cc2ccc(F)cc2)CC1 | inactive |
| N=c1n(CCN2CCCCC2)c2ccccc2n1CC(O)c1cccc(Br)c1 (stereo not drawn) | inactive |
| COc1cccc(C(=O)NCCOc2ccccc2)c1Oc1ccccc1 | inactive |

Source: PubChem BioAssay
